Data on five molecules can be found in PubChem BioAssay.

Each structure is given as a SMILES string. Active and inactive are the calls of the source.

Assay [1] relates to PRMT1 (protein arginine N-methyltransferase 1). In words: PRMT1 binders on small-molecule microarrays, primary screen, biochemical, small-molecule microarray, 635 nm fluorescence (AID 1088).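 Further: binding of Prmt1 protein to compounds spotted on small-molecule microarray slides.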 As to conditions: small-molecule microarray binding, higher = more signal.
A short description of assay [2]: yeast growth modulation, basal conditions, primary screen, YJM789 clinical isolate, OD600, 24 h (AID 1089).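 Further: growth of clinical yeast isolate S. cerevisiae YJM 789 seeded 1000 cells per well; test concentration not given here.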 As to conditions: S. cerevisiae YJM789 growth, higher = more signal, called active from +8 up or from −8 down.
The nature of assay [3]: fission yeast growth modulation, primary screen, strain 972, OD600, 24 h, no modulator (AID 1090).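 Further: basal condition with compound alone and no growth modifier present; test concentration not given here.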 As to conditions: S. pombe 972 growth, higher = more signal, called active from +8 up or from −8 down.
The nature of assay [4]: S. cerevisiae growth modulation with rapamycin, primary screen, strain BY4716, OD600, 96 h (AID 1091). Further: test concentration not given here. As to conditions: higher = more signal, called active from +8 up or from −8 down.
Assay [5] has as its target Torsin-1A-interacting protein 2 (Homo sapiens) (UniProt Q8NFQ8). In words: LULL1 binders on small-molecule microarray, primary screen, cell lysate, human LULL1 lysate, 635/667 nm fluorescence (AID 1092).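 Further: probe is lysate of COS7 cells overexpressing human LULL1; score merges per-feature 667 nm fluorescence with signal-to-noise.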 As to conditions: hLULL1 lysate binding, 635 nm fluorescence, higher = more signal.
The nature of assay [6]: E. coli growth modulation, two-sided OD650, primary screen, E. coli filamentation project, strain DRC41, 24 h (AID 1093).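 Further: MC1000 strain lacking acrAB efflux and sulA so SOS filamentation is blocked; test concentration not given here.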 As to conditions: OD650, 24 h, higher = more signal, called active from +8 up or from −8 down.
The nature of assay [7]: small-molecule microarray binders of probe aLefty2, primary screen, biochemical, biotinylated probe, 635/667 nm fluorescence (AID 1094).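 Further: score merges spot fluorescence near 667 nm with spot signal-to-noise ratio.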 As to conditions: higher = more signal.
The subject of assay [8] is Noggin (protein binding on small-molecule microarray). In words: Noggin binders on small-molecule microarray, primary screen, biochemical, 635/667 nm fluorescence (AID 1095).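 Further: score merges 667 nm feature fluorescence with signal to noise over triplicate slides.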 As to conditions: 635 nm fluorescence, higher = more signal.
Assay [9] concerns the target Neurogenic locus notch homolog protein 3 (Homo sapiens) (UniProt Q9UM47). Description: NOTCH3 binders on small-molecule microarray, primary screen, biochemical, 635/667 nm fluorescence (AID 1096). As to conditions: NOTCH3 binding, 635 nm fluorescence, higher = more signal.
Assay [10] in a line: small-molecule microarray binders of probe aEGFR, primary screen, biochemical, biotinylated probe, 635/667 nm fluorescence (AID 1097).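 Further: probe is a biotinylated anti-EGFR antibody binding compounds printed on slides; score combines fluorescence near 667 nm and signal to noise of each spot.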 As to conditions: higher = more signal.
For assay [11], the system named is Plasmodium falciparum Sir2 (PF13_0152, Sir2A). Description: pfSir2 binders on small-molecule microarrays, primary screen, biochemical, small-molecule microarray, 635 nm fluorescence (AID 1098).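 Further: score merges spot fluorescence intensity with its signal-to-noise ratio.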 As to conditions: small-molecule microarray binding, fluorescence 635 nm; higher = more signal.
Assay [12] can be described thus: small-molecule microarray binders of probe aDKK1, primary screen, biochemical, biotinylated probe, 635/667 nm fluorescence (AID 1099).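 Further: score merges 667nm spot fluorescence with signal to noise across triplicate slides; reference of the scale not given here.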 As to conditions: higher = more signal.
A short description of assay [13]: small-molecule microarray binders of probe aCHRDL2, primary screen, biochemical, biotinylated probe, 635/667 nm fluorescence (AID 1100). As to conditions: higher = more signal.
A short description of assay [14]: splicing luciferase reporter signal modulators, primary screen, spliceosome inhibition project, cell-based, HEK293, splice +/- reporter (AID 1101).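 Further: HEK293 cells carrying a splicing-competent luciferase reporter gene; test concentration not given here.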 As to conditions: luminescence, 24 h, higher = more signal, called active from +8 up or from −8 down. On the technique in general: In a reporter assay the amount or activity of a reporter protein is the signal.
Assay [15] concerns the target Fibroblast growth factor 10 (Homo sapiens) (UniProt O15520). Description: FGF10 binders on small-molecule microarrays, primary screen, biochemical, small-molecule microarray, 635 nm fluorescence (AID 1102). As to conditions: FGF10 binding, fluorescence 635 nm, higher = more signal.
Assay [16] deals with glycogen synthase kinase-3 (GSK3A per assay name; protocol says GSK3B). In words: GSK3 binders on small-molecule microarrays, primary screen, biochemical, small-molecule microarray, 635 nm fluorescence, GSK3A (AID 1103). Further: the record names both GSK3A and GSK3B. As to conditions: small-molecule microarray binding, fluorescence 635 nm; higher = more signal.
Assay [17] concerns the target Epidermal growth factor receptor (Homo sapiens) (UniProt P00533). In words: EGFR binders on small-molecule microarrays, primary screen, biochemical, small-molecule microarray, 635 nm fluorescence (AID 1104).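 Further: score merges 667 nm emission intensity with spot signal to noise over triplicate slides.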 As to conditions: EGFR binding, higher = more signal.
Assay [18] addresses Follistatin-related protein 3 (Homo sapiens) (UniProt O95633). Description: FSTL3 binders on small-molecule microarrays, primary screen, biochemical, small-molecule microarray, 635 nm fluorescence (AID 1105).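 Further: score merges emission near 667 nm and signal to noise per printed spot across three slides.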 As to conditions: FSTL3 binding, higher = more signal.
The target of assay [19] is Dickkopf-related protein 1 (Homo sapiens) (UniProt O94907). In words: DKK1 binders on small-molecule microarrays, primary screen, biochemical, small-molecule microarray, 635 nm fluorescence scan (AID 1106).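 Further: score merges emission near 667 nm with signal to noise over three replicate slides.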 As to conditions: DKK1 binding, higher = more signal.
Dickkopf-related protein 1 (Homo sapiens), sequence (O94907 whole entry, looked up): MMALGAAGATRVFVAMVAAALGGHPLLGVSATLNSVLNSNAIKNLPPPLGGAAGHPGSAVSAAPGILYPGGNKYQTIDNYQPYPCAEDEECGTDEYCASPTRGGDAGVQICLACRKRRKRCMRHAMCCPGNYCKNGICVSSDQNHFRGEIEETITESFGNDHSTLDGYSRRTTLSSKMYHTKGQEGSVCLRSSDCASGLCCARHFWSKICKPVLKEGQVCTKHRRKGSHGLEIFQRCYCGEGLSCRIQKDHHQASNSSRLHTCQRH
Assay [20] concerns Inhibin beta A chain (activin A). In words: INHBA (activin A) binders on microarrays, primary screen, biochemical, small-molecule microarray, 635 nm fluorescence scan (AID 1107).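 Further: mouse activin A protein probed at 4.33 µg/mL on printed slides; score merges bound-protein fluorescence near 667 nm with spot signal-to-noise.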 As to conditions: small-molecule microarray binding, higher = more signal.

Follistatin-related protein 3 (Homo sapiens), sequence (O95633 whole entry, looked up): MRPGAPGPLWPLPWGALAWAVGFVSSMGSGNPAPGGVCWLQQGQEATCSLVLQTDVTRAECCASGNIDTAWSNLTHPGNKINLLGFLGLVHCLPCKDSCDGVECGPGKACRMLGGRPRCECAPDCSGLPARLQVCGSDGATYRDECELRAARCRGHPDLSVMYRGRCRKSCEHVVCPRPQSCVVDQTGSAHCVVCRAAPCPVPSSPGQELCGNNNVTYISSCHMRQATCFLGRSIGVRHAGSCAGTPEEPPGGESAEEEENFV
Neurogenic locus notch homolog protein 3 (Homo sapiens), sequence (Q9UM47 whole entry, looked up): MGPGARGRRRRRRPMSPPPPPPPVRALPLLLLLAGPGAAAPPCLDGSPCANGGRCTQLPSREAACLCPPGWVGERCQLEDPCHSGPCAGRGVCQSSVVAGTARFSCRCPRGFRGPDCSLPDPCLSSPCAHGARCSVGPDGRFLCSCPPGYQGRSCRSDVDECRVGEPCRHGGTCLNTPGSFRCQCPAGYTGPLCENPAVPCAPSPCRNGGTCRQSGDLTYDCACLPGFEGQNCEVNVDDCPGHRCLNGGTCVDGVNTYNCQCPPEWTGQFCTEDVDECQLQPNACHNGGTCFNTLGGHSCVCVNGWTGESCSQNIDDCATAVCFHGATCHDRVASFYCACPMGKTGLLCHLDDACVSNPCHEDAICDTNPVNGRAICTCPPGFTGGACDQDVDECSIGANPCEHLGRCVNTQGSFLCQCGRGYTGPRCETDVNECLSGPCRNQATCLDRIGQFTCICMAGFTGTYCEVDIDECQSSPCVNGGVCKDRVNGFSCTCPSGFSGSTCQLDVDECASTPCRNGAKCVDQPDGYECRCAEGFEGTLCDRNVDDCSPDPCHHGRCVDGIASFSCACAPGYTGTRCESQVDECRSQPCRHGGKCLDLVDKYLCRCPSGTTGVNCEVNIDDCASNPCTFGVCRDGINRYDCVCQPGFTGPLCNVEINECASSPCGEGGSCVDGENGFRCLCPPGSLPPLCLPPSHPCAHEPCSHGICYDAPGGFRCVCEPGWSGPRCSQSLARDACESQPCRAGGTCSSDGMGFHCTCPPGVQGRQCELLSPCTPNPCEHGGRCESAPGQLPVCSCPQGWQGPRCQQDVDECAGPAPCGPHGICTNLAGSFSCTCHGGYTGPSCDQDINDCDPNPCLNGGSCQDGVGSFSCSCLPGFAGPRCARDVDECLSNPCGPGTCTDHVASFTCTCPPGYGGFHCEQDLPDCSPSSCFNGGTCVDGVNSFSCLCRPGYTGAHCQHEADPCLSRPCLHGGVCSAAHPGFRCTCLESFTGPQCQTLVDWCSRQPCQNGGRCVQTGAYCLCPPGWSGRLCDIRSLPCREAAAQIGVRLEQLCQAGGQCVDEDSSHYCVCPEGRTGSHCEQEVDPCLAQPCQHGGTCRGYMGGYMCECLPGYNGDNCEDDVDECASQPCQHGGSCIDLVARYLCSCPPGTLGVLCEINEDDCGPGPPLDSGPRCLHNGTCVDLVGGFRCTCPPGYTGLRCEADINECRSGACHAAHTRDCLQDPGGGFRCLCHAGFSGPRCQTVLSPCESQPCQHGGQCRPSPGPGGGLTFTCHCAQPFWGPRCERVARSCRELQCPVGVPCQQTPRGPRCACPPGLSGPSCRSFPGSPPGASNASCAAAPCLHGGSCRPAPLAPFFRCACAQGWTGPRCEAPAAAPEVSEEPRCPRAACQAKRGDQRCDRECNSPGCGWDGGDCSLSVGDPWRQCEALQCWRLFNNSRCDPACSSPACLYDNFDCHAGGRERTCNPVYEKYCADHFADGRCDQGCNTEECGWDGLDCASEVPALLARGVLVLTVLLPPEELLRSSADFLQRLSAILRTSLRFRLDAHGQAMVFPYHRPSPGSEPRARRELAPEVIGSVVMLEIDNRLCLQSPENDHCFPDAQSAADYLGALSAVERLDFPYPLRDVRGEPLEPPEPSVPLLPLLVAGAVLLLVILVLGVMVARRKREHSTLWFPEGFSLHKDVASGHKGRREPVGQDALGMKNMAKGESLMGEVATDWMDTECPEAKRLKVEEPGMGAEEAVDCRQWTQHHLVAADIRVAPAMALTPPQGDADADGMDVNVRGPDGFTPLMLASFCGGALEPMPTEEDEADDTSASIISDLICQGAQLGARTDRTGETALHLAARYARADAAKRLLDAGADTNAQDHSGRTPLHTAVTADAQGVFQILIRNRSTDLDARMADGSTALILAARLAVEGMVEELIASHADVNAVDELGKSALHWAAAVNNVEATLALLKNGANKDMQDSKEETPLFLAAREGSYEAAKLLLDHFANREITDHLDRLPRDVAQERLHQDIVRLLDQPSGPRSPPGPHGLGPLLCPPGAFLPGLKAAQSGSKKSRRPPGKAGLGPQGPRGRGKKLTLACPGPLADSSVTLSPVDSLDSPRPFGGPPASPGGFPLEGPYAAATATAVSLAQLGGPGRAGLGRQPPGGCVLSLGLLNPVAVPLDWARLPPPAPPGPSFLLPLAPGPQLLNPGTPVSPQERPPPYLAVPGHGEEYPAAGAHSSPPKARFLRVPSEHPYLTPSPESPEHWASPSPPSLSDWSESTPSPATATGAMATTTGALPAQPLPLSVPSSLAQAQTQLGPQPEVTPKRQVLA
Epidermal growth factor receptor (Homo sapiens), sequence (P00533 whole entry, looked up): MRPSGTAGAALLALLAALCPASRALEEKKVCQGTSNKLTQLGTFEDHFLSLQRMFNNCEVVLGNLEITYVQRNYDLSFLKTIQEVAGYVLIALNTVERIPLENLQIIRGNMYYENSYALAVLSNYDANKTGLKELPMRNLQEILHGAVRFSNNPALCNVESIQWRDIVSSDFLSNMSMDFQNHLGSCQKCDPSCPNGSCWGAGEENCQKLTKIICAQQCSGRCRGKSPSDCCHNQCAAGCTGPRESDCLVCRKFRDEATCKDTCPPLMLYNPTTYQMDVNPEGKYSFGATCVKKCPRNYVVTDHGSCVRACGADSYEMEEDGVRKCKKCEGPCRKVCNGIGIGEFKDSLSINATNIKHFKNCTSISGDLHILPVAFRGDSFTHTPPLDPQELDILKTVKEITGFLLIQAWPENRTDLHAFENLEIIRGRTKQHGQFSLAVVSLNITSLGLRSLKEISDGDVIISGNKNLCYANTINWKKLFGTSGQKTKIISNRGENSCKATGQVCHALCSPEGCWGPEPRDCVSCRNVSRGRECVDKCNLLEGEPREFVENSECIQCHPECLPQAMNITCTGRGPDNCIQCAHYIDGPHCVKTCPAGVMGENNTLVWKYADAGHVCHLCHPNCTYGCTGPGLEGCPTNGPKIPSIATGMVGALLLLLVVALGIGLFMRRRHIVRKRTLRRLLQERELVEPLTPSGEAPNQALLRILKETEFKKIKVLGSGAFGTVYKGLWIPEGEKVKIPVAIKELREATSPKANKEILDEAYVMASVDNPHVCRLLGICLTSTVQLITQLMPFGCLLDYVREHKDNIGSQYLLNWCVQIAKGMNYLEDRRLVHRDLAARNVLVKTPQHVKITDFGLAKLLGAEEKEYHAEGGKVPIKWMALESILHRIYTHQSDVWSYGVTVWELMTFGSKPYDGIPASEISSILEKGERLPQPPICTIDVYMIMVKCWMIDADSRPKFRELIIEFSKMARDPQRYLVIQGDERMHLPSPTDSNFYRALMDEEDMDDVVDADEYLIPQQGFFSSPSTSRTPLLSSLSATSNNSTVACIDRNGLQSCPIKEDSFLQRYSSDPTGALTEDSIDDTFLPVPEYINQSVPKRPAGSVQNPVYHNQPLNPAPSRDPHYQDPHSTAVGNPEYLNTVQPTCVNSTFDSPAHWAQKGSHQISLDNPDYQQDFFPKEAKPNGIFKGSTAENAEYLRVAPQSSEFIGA
Fibroblast growth factor 10 (Homo sapiens), sequence (O15520 whole entry, looked up): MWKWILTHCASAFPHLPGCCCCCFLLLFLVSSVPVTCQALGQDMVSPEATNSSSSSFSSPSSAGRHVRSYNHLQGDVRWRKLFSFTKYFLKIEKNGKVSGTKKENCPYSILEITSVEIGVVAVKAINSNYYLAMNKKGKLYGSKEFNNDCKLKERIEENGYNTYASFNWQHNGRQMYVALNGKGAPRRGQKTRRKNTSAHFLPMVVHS
Torsin-1A-interacting protein 2 (Homo sapiens), sequence (Q8NFQ8 whole entry, looked up): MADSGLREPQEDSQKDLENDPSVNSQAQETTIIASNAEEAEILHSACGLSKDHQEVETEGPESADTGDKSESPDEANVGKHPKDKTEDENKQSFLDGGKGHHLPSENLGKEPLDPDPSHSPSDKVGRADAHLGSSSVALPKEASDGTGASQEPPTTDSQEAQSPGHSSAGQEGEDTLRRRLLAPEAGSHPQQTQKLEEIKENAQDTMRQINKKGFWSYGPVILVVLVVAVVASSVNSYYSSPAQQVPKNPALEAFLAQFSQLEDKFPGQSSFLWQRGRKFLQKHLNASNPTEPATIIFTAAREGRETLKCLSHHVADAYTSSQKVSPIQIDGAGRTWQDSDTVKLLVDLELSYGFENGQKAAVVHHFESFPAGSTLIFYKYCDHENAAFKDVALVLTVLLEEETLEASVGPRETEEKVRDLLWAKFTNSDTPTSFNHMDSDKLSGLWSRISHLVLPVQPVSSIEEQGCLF

With `CC(C)NC(=O)[C@@]1(C)c2ccccc2C(=O)N(Cc2cc(F)cc(C(F)(F)F)c2)[C@H]1c1ccc(CO)cc1`, the composite z-score was 0.86 in assay [1]; 1.76 in assay [5]; 0.119 in assay [7]; 0.371 in assay [8]; 0.364 in assay [9]; 0.034 in assay [10]. Besides, the composite z-score in [11] stood at 0.442; in assay [12], 0.574; in assay [13], 0.384; in [15], 1.27; in [16] it was 0.917; in assay [17], 0.655. Besides, the composite z-score in assay [18] was 0.57; in assay [19], -0.12; in assay [20] it was 0.858. For the same molecule, the z-score is -0.0639 (inactive) in assay [2]; 0.102 (inactive) in [3]; -0.623 (inactive) in assay [4]; 0.341 (inactive) in assay [6]; -0.0501 (inactive) in [14].
For `CC(=O)OC[C@H]1O[C@H](CCON=C(C)CCN2CCc3nc(-c4ccccc4)c(-c4ccccc4)cc3C2)C=C[C@@H]1OC(C)=O`, the composite z-score is 1.25 in assay [1]; 1.26 in [5]; -0.0258 in [7]; 0.169 in assay [8]; 0.0346 in [9]; -0.0549 in assay [10]. Further, the composite z-score in assay [11] was 0.323; in assay [12], -0.154; in assay [13], 0.101; in [15], -0.422; in assay [16] it was 0.102; in [17], 0.392. The composite z-score in [18] came out at 0.189; in assay [19], 0.222; in assay [20], 1.16. Further, the z-score in [2] is -1.92 (inactive); in assay [3], -0.757 (inactive); in assay [4], -4.46 (inactive); in assay [6] it was 0.901 (inactive); in [14] it was 0.82 (inactive).
As for `COC(=O)[C@@H]1CC[C@H](C)[C@@H](c2ccc(C)cc2)N1C(=O)c1ccc(C=NOC[C@@H](O)COCc2ccco2)cc1`, the composite z-score was -2.07 in assay [1]; -1.69 in assay [5]; 0.0179 in [7]; -1.01 in [8]; -3.12 in assay [9]; -0.0868 in assay [10]. Also, the composite z-score in [11] was -0.525; in [12] it was -0.456; in assay [13], 0.675; in [15] it was -1.43; in assay [16], -1.79; in [17], -1.3. Further, the composite z-score in assay [18] was -2.16; in assay [19] it was -0.5; in assay [20], 1.87. For the same molecule, the z-score in assay [2] was -1.45 (inactive); in [3] it was 0.165 (inactive); in assay [4], -0.71 (inactive); in assay [6], 1.47 (inactive); in assay [14] it was -0.0402 (inactive).
For `Cc1ccc(F)cc1S(=O)(=O)N[C@@H]1CCN(Cc2ccc(CC(C)C)cc2)C1`, the composite z-score is 0.446 in assay [1]; 1.59 in assay [5]; -0.192 in [7]; -0.0204 in assay [8]; -0.734 in assay [9]; -0.17 in assay [10]. The composite z-score in [11] is -0.242; in [12], -0.389; in [13], -0.24; in [15] it was -0.253; in assay [16], -1.12; in assay [17], -0.397. Moreover, the results for the composite z-score in assay [18], in [19] and in assay [20] were -0.301, -0.0911 and 0.346, respectively. In addition, the z-score is -25.8 (active) in [2]; -21.4 (active) in [3]; -4.49 (inactive) in assay [4]; -19.5 (active) in [6]; 1.1 (inactive) in [14].
On to `O=C1[C@H]2[C@H]3[C@H](O)[C@H](O)CC(=NOCc4ccccc4)[C@H]3CC[C@H]2C(=O)N1c1cccc(Oc2ccccc2)c1`, for which the composite z-score in [1] was 1.48; in assay [5] it was 2.41; in assay [7], -0.0654; in assay [8], 0.729; in assay [9] it was 0.824; in [10], 0.0801. Further, the composite z-score in assay [11] is 0.669; in assay [12], -0.421; in assay [13] it was -0.469; in assay [15] it was 0.787; in assay [16], 0.596; in [17] it was 0.349. Also, the composite z-score in assay [18] was 0.911; in assay [19], 0.487; in assay [20] it was -0.0134. Further, the z-score in assay [2] is -0.0026 (inactive); in assay [3] it was 0.019 (inactive); in [4] it was -1.12 (inactive); in assay [6] it was 0.211 (inactive); in [14], 0.639 (inactive).
